According to PubChem BioAssay:
Activity calls are given as the source filed them.

Legend:
[1] = tested on: Human papillomavirus type 1a protein E7 (residues 44-93); assay: small molecules binding HPV E7 44-93 – biochemical, small-molecule microarray, residues 44-93, 635 nm fluorescence, primary screen (AID 1108); settings: fluorescence 635 nm, higher = more signal;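 also: E7 fragment applied at 1 µg/mL in TBST for 1 h at 4 C; score combines spot fluorescence with its signal to noise ratio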
[2] = hepatitis C replication reporter changes, two-sided – Huh7 cells, luciferase reporter, HCV replication inhibitor project, primary screen (AID 1109); settings: Huh7 HCV replicon luciferase reporter, 48 h; higher = more signal;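 also: huh7 hepatoma cells harbouring a luciferase neomycin HCV replicon reporter; luciferase luminescence as measure of HCV replicon replication; test concentration not given here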
[3] = biological target: Left-right determination factor 2 (Homo sapiens) (UniProt O00292); assay: small molecules binding LEFTY2 protein – biochemical, small-molecule microarray, 635 nm fluorescence scan, primary screen (AID 1110); settings: higher = more signal
Left-right determination factor 2 (Homo sapiens), sequence (O00292 whole entry, looked up): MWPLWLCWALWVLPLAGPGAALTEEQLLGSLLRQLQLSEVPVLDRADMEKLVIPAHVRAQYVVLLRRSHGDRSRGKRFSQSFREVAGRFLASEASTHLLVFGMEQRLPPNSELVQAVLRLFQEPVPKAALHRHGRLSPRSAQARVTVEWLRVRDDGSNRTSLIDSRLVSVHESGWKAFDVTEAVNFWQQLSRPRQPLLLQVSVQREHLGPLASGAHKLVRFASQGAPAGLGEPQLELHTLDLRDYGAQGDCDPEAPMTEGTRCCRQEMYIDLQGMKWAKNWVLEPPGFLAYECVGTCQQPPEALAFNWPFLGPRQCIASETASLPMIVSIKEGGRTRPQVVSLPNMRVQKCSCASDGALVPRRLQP

[4] = biological target: Calmodulin-1 (Homo sapiens) (UniProt P0DP23); assay: small molecules binding calmodulin-1 with EGTA – biochemical, small-molecule microarray, Cy5-labelled CALM1, profiling panel (AID 1111); settings: Cy5-CALM1 binding fluorescence, higher = more signal;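 also: labelled calmodulin applied in Tris saline Tween buffer holding calcium plus EGTA and DTT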
[5] = biological target: Calmodulin-1 (Homo sapiens) (UniProt P0DP23); assay: small molecules binding Ca-loaded calmodulin-1 – biochemical, small-molecule microarray, Cy5-labelled CALM1, plus calcium, artefact control for SMM control-protein annotation, profiling panel (AID 1112); settings: Cy5-CALM1 binding fluorescence, higher = more signal;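 also: score merges spot fluorescence with signal to noise from triplicate slides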
[6] = probe aWnt5a binding to arrayed compounds – biochemical, biotinylated probe, 635/667 nm fluorescence, primary screen (AID 1113); settings: small-molecule microarray, higher = more signal;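 also: score merges 667 nm fluorescence intensity with signal-to-noise per printed feature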
[7] = probe aShh binding to arrayed compounds – biochemical, biotinylated probe, 635/667 nm fluorescence, primary screen (AID 1114); settings: small-molecule microarray, higher = more signal;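 also: probe is biotin-labelled aShh protein from a stem cell growth factor screen; measures binding of labelled protein to compounds printed on the slide; score merges feature fluorescence at 667 nm with signal-to-noise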
[8] = probe aNog binding to arrayed compounds – biochemical, biotinylated probe, 635/667 nm fluorescence, primary screen (AID 1115); settings: small-molecule microarray, higher = more signal;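 also: probe is biotinylated aNog protein used at 0.15 µg/mL for 1 h at 4 C; z-score combines 667 nm fluorescence of each spot with its signal to noise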
[9] = biological target: Torsin-1A-interacting protein 1 (Homo sapiens) (UniProt Q5JTV8); assay: compound microarray binding of lysate hLAP1 – cell lysate, small-molecule microarray, COS7 lysate, 635/667 nm fluorescence, primary screen (AID 1116); settings: 635 nm fluorescence, higher = more signal
Torsin-1A-interacting protein 1 (Homo sapiens), sequence (Q5JTV8 whole entry, looked up): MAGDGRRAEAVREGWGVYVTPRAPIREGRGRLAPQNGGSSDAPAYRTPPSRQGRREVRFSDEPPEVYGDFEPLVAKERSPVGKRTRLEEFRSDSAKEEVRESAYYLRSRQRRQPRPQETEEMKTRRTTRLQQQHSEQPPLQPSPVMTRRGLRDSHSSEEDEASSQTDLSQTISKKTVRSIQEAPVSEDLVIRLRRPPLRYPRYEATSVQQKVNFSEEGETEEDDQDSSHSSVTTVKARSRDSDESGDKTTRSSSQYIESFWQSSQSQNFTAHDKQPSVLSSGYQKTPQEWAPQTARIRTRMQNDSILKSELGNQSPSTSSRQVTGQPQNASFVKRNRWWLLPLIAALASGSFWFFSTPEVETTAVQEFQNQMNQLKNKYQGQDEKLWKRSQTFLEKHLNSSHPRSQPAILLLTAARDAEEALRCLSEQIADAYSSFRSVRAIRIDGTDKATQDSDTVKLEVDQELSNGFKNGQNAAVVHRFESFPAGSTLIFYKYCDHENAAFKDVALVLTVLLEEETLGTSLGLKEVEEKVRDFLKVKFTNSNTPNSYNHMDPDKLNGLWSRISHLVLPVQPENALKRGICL

[10] = biological target: Alpha-bungarotoxin (Bungarus multicinctus) (UniProt P60615); assay: compounds binding labelled alpha-BTX control protein – biochemical, small-molecule microarray, Alexa647 label, 635/667 nm fluorescence, artefact control for SMM control protein annotation, profiling panel (AID 1117); settings: alpha-BTX-A647 binding fluorescence, higher = more signal
Alpha-bungarotoxin (Bungarus multicinctus), sequence (P60615 whole entry, looked up): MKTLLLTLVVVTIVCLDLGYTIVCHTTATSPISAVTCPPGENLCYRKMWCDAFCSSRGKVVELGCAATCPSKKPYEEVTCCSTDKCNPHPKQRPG

Albumin (Bos taurus) = Albumin (Bos taurus) (UniProt P02769); assay: compounds binding labelled BSA control protein – biochemical, small-molecule microarray, Alexa647 label, 635/667 nm fluorescence, artefact control for SMM control protein annotation, profiling panel (AID 1118); settings: BSA-A647 binding, fluorescence 635 nm, higher = more signal;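 also: score merges 667 nm emission intensity and signal-to-noise per printed compound spot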
Albumin (Bos taurus), sequence (P02769 whole entry, looked up): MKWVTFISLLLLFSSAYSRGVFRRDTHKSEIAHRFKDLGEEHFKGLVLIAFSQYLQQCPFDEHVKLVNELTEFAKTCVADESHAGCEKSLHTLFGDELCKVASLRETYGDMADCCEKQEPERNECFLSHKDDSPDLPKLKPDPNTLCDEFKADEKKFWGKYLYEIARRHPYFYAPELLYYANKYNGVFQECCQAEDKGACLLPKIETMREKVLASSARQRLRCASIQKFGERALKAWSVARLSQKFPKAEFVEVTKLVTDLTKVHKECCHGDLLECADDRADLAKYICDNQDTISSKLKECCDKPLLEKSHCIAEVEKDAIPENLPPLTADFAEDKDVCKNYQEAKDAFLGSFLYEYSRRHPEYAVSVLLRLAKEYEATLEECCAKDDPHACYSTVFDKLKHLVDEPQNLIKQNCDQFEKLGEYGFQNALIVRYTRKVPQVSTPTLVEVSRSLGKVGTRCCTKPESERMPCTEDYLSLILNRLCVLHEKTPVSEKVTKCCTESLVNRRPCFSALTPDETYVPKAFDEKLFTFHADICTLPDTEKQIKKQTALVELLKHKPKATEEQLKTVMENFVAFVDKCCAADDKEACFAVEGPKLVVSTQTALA

[11] = probe aXIP binding to arrayed compounds – biochemical, NeuroSMM set, 635/667 nm fluorescence, primary screen (AID 1119); settings: small-molecule microarray, higher = more signal, called active from +8 up or from −8 down;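 also: probe is the protein aXip251-270 applied at 1 µg/mL to compound-printed slides; binding of probe to printed compounds measured as 667 nm fluorescence plus signal to noise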
[12] = probe aNOTCH3 binding on compound microarray – biochemical, small-molecule microarray, 635/667 nm fluorescence, primary screen (AID 1120); settings: higher = more signal;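 also: probe is a biotin-tagged antibody raised against NOTCH3 rather than NOTCH3 protein; score merges spot fluorescence near 667 nm with spot signal to noise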
[13] = probe aNOTCH2 binding on compound microarray – biochemical, small-molecule microarray, 635/667 nm fluorescence, primary screen (AID 1121); settings: higher = more signal;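 also: score merges feature fluorescence read at 667 nm with its signal to noise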
[14] = biological target: Carbonic anhydrase 2 (Homo sapiens) (UniProt P00918); assay: compounds binding carbonic anhydrase 2 – biochemical, small-molecule microarray, Alexa647-labelled CAII, profiling panel (AID 1122); settings: CAII-A647 binding fluorescence, higher = more signal
[15] = COS7 lysate on small-molecule microarray, probe aHis, 635 nm (AID 1123); settings: COS7 cell lysate, fluorescence, higher = more signal;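 also: z-score combines 667nm fluorescence intensity with signal-to-noise per printed compound spot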
[16] = probe aLAP1 signal on lysate-treated microarray – cell lysate, small-molecule microarray, COS7 lysate, primary screen (AID 1124); settings: probe aLAP1, fluorescence, higher = more signal;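 also: lysate comes from COS7 cells expressing LAP1 and is applied at 0.3 µg/mL; score merges spot fluorescence near 667 nm with signal-to-noise over triplicate slides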
Sam68 (KHDRBS1) = assay: compounds binding KHDRBS1 protein – biochemical, small-molecule microarray, 635 nm fluorescence, primary screen (AID 1125); settings: higher = more signal;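 also: score merges 667 nm channel intensity with signal to noise over triplicate slides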
[17] = tested on: Chordin-like protein 2 (CHRDL2); assay: compounds binding chordin-like 2 – biochemical, small-molecule microarray, 635 nm fluorescence, primary screen (AID 1126); settings: fluorescence 635 nm, higher = more signal;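 also: printed compound slides probed with Chrdl2 protein at 4 µg/mL for 1 h at 4 C; score merges 667 nm emission intensity with signal to noise over three replicate slides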
[18] = biological target: Concanavalin-A (Canavalia ensiformis) (UniProt P02866); assay: compounds binding concanavalin A lectin – biochemical, small-molecule microarray, Alexa647 label, 635 nm, artefact control for SMM control protein annotation, primary screen (AID 1127); settings: ConA-A647 binding fluorescence, higher = more signal;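 also: z combines 667 nm emission intensity with signal-to-noise across three replicate slides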
Concanavalin-A (Canavalia ensiformis), sequence (P02866 whole entry, looked up): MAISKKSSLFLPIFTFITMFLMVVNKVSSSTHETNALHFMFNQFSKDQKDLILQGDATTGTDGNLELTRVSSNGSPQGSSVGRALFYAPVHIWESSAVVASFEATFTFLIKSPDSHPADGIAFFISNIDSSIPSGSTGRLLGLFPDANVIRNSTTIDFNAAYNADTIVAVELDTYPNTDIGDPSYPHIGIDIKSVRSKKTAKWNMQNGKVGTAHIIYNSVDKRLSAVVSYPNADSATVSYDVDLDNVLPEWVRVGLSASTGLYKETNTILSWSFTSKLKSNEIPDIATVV

| Structure (SMILES) | composite z-score [1] | z-score [2] | composite z-score [3] | composite z-score [4] | composite z-score [5] | composite z-score [6] | composite z-score [7] | composite z-score [8] | composite z-score [9] | composite z-score [10] | composite z-score (Albumin (Bos taurus)) | composite Z-score [11] | composite z-score [12] | composite z-score [13] | composite z-score [14] | composite z-score [15] | composite z-score [16] | composite z-score (Sam68 (KHDRBS1)) | composite z-score [17] | composite z-score [18] |
| --- | --- | --- | --- | --- | --- | --- | --- | --- | --- | --- | --- | --- | --- | --- | --- | --- | --- | --- | --- | --- |
| CCOC(=O)[C@H]1[C@@H]2C(=O)N3CCC[C@H]3[C@H](O[Si](C(C)C)(C(C)C)C(C)C)[C@H]2C=C2CCN(S(=O)(=O)c3ccc(C)cc3)C[C@H]21 | 1.28 | -3.6 | 0.637 | 0.791 | -0.185 | -0.0379 | 0.0815 | -0.709 | 0.694 | 0.962 | 0.603 | 0.156 (inactive) | 0.0208 | -0.112 | 0.481 | 1.15 | 0.171 | 1.3 | 0.484 | 1.12 |
| COc1ccc([Si](C)(C)[C@@H]2[C@@H](CC(=O)N(CCO)Cc3ccccc3)O[C@]3(C(=O)N(c4ccccc4)c4ccccc43)[C@H]2C)cc1 | 1.33 | -4.59 | 0.739 | 0.545 | 0.0061 | -0.0559 | -0.135 | -0.495 | 0.395 | 0.883 | 0.593 | 0.657 (inactive) | 0.105 | -0.162 | 0.357 | 1.07 | 0.0513 | 0.981 | 1.4 | 1.1 |
| COC(=O)c1c(CC[C@@H](CO)NC(=O)N[C@H](Cn2cc(C3(O)CCCCC3)nn2)C(C)C)oc(C(C)=O)c1C(=O)OC | 1.01 | -0.415 | 0.724 | 0.169 | -0.715 | 0.002 | 0.151 | 0.141 | 0.748 | 1.65 | -0.471 | 0.183 (inactive) | 0.0282 | -0.0878 | 0.209 | 0.32 | -0.0003 | 1.14 | 0.513 | 1.16 |
| COc1ccc([Si](C)(C)[C@H]2[C@H](CC(=O)N(CCO)Cc3ccccc3)O[C@@]3(C(=O)N(Cc4cccc(N5CCOC5=O)c4)c4ccccc43)[C@@H]2C)cc1 | 0.671 | -4.06 | 0.498 | 0.107 | -0.48 | -0.154 | -0.147 | -0.318 | 0.0843 | 0.429 | -0.255 | 0.897 (inactive) | -0.0288 | -0.104 | 0.591 | 1.1 | 0.735 | 1.3 | 0.623 | 0.995 |
| CC(C)C(=C=CC[C@H](O)c1ccc(OCCO)cc1)C[C@H](O)c1ccccn1 | 1.22 | -0.789 | -0.0676 | 0.0123 | -0.0896 | -0.1 | -0.0769 | -0.132 | 0.859 | 1.6 | 0.449 | 0.168 (inactive) | -0.0044 | -0.13 | 0.513 | 0.619 | 0.864 | 1.19 | -0.237 | -0.057 |
| COc1cc2c(cc1OC)CN(C(=O)[C@@H]1[C@H]3C(=O)O[C@H](c4ccccc4)[C@H](c4ccccc4)N3[C@H](c3ccc(OCCO)cc3)[C@@]13C(=O)Nc1ccc(C#CC4(O)CCCCCC4)cc13)CC2 | 1.34 | -1.34 | 0.866 | 1.52 | -0.225 | 0.0596 | 0.0985 | -0.111 | 1.37 | 1.69 | 0.872 | 0.266 (inactive) | 0.398 | -0.166 | 0.543 | 2.03 | 0.514 | 1.32 | 0.978 | 1.13 |
| O=C1OCC=C[C@H]2OC34C=CCN(c5ccc(Cl)cc5)C(=O)[C@H]3N(CCO)C(=O)[C@@H]4[C@@H]12 (stereo not given in full) | -0.0723 | -0.515 | -0.884 | -0.577 | 0.515 | -0.28 | -0.304 | -0.115 | 0.0143 | -0.003 | -0.212 | 0.703 (inactive) | -0.306 | -0.211 | 0.903 | 2.81 | 0.0653 | -0.381 | -1.52 | -0.606 |
| CC(C)C(CO)N1C(=O)[C@@H]2C3C(=O)OCCC/C=C\[C@H]3OC23C=CCN(C(C)(C)C)C(=O)[C@@H]13 (stereo not given in full) | -0.0297 | -0.57 | -0.383 | -0.903 | -0.804 | -0.124 | 0.0141 | -0.368 | -0.24 | -1.54 | -0.632 | -0.115 (inactive) | -0.304 | -0.156 | 0.815 | -0.12 | -0.281 | -0.142 | -0.438 | -1.47 |
| Cc1ccc(S[C@]2(C(=O)O)CC(=O)N(Cc3ccccc3Cl)[C@@H]2c2ccc(CO)cc2I)cc1 | -0.455 | -1.77 | 0.0515 | -0.326 | -0.952 | -0.483 | 0.209 | -1.13 | -0.421 | -0.338 | 0.0877 | -0.648 (inactive) | -0.515 | -0.269 | 0.31 | 0.546 | -0.635 | 0.409 | -0.0996 | -0.1 |
| COc1ccc(CCNC(=O)[C@@H]2c3ccccc3C(=O)N(Cc3cc(C(F)(F)F)cc(C(F)(F)F)c3)[C@H]2c2ccc(CO)cc2)cc1 | 0.867 | -1.06 | -0.31 | 0.0713 | -0.935 | -0.141 | -0.147 | -0.273 | 0.338 | 0.795 | -0.329 | -0.586 (inactive) | -0.208 | -0.149 | 0.681 | 0.84 | 0.566 | 1.14 | -0.571 | 0.425 |
| C=C[C@@H](COC(C)=O)N(C(=O)OC(C)(C)C)S(=O)(=O)c1ccc(Br)cc1 | 0.789 | 0.429 | 1.27 | 0.486 | 0.367 | 0.0973 | -0.141 | -0.0317 | 1.06 | 1.32 | 0.321 | 0.388 (inactive) | 0.0494 | -0.0401 | 0.646 | 0.155 | -0.101 | 0.827 | 1.4 | 1.12 |
